# Reference: PubChem BioAssay
# Calls of active or inactive are those of the source.
# Columns and labels:
# [1] = tested on: PRMT1 (protein arginine N-methyltransferase 1); experiment: PRMT1 binders on small-molecule microarrays, primary screen, biochemical, small-molecule microarray, 635 nm fluorescence (AID 1088); settings: small-molecule microarray binding, higher = more signal;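 further: binding of Prmt1 protein to compounds spotted on small-molecule microarray slides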
# [2] = yeast growth modulation, basal conditions, primary screen, YJM789 clinical isolate, OD600, 24 h (AID 1089);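 further: growth of clinical yeast isolate S. cerevisiae YJM 789 seeded 1000 cells per well; test concentration not given here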; settings: S. cerevisiae YJM789 growth, higher = more signal, called active from +8 up or from −8 down
# [3] = fission yeast growth modulation, primary screen, strain 972, OD600, 24 h, no modulator (AID 1090);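 further: basal condition with compound alone and no growth modifier present; test concentration not given here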; settings: S. pombe 972 growth, higher = more signal, called active from +8 up or from −8 down
# [4] = S. cerevisiae growth modulation with rapamycin, primary screen, strain BY4716, OD600, 96 h (AID 1091); settings: higher = more signal, called active from +8 up or from −8 down; further: test concentration not given here
# [5] = target: Torsin-1A-interacting protein 2 (Homo sapiens) (UniProt Q8NFQ8); experiment: LULL1 binders on small-molecule microarray, primary screen, cell lysate, human LULL1 lysate, 635/667 nm fluorescence (AID 1092); settings: hLULL1 lysate binding, 635 nm fluorescence, higher = more signal;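 further: probe is lysate of COS7 cells overexpressing human LULL1; score merges per-feature 667 nm fluorescence with signal-to-noise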
# Sequence of Torsin-1A-interacting protein 2 (Homo sapiens) (Q8NFQ8 whole entry, looked up): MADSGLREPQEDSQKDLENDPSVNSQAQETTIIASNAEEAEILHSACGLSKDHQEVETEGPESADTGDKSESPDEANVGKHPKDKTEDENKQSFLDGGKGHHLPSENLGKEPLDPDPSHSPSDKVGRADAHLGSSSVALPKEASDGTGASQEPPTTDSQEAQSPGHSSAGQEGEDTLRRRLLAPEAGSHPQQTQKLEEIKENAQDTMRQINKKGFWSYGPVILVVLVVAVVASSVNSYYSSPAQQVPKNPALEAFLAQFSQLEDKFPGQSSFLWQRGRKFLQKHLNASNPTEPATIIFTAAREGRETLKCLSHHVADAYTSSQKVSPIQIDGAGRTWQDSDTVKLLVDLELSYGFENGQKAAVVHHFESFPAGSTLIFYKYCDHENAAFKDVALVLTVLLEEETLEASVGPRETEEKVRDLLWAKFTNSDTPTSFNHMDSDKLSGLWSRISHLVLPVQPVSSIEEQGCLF
# [6] = E. coli growth modulation, two-sided OD650, primary screen, E. coli filamentation project, strain DRC41, 24 h (AID 1093); settings: OD650, 24 h, higher = more signal, called active from +8 up or from −8 down;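 further: MC1000 strain lacking acrAB efflux and sulA so SOS filamentation is blocked; test concentration not given here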
# [7] = small-molecule microarray binders of probe aLefty2, primary screen, biochemical, biotinylated probe, 635/667 nm fluorescence (AID 1094); settings: higher = more signal;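 further: score merges spot fluorescence near 667 nm with spot signal-to-noise ratio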
# [8] = tested on: Noggin (protein binding on small-molecule microarray); experiment: Noggin binders on small-molecule microarray, primary screen, biochemical, 635/667 nm fluorescence (AID 1095); settings: 635 nm fluorescence, higher = more signal;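 further: score merges 667 nm feature fluorescence with signal to noise over triplicate slides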
# [9] = target: Neurogenic locus notch homolog protein 3 (Homo sapiens) (UniProt Q9UM47); experiment: NOTCH3 binders on small-molecule microarray, primary screen, biochemical, 635/667 nm fluorescence (AID 1096); settings: NOTCH3 binding, 635 nm fluorescence, higher = more signal
# Sequence of Neurogenic locus notch homolog protein 3 (Homo sapiens) (Q9UM47 whole entry, looked up): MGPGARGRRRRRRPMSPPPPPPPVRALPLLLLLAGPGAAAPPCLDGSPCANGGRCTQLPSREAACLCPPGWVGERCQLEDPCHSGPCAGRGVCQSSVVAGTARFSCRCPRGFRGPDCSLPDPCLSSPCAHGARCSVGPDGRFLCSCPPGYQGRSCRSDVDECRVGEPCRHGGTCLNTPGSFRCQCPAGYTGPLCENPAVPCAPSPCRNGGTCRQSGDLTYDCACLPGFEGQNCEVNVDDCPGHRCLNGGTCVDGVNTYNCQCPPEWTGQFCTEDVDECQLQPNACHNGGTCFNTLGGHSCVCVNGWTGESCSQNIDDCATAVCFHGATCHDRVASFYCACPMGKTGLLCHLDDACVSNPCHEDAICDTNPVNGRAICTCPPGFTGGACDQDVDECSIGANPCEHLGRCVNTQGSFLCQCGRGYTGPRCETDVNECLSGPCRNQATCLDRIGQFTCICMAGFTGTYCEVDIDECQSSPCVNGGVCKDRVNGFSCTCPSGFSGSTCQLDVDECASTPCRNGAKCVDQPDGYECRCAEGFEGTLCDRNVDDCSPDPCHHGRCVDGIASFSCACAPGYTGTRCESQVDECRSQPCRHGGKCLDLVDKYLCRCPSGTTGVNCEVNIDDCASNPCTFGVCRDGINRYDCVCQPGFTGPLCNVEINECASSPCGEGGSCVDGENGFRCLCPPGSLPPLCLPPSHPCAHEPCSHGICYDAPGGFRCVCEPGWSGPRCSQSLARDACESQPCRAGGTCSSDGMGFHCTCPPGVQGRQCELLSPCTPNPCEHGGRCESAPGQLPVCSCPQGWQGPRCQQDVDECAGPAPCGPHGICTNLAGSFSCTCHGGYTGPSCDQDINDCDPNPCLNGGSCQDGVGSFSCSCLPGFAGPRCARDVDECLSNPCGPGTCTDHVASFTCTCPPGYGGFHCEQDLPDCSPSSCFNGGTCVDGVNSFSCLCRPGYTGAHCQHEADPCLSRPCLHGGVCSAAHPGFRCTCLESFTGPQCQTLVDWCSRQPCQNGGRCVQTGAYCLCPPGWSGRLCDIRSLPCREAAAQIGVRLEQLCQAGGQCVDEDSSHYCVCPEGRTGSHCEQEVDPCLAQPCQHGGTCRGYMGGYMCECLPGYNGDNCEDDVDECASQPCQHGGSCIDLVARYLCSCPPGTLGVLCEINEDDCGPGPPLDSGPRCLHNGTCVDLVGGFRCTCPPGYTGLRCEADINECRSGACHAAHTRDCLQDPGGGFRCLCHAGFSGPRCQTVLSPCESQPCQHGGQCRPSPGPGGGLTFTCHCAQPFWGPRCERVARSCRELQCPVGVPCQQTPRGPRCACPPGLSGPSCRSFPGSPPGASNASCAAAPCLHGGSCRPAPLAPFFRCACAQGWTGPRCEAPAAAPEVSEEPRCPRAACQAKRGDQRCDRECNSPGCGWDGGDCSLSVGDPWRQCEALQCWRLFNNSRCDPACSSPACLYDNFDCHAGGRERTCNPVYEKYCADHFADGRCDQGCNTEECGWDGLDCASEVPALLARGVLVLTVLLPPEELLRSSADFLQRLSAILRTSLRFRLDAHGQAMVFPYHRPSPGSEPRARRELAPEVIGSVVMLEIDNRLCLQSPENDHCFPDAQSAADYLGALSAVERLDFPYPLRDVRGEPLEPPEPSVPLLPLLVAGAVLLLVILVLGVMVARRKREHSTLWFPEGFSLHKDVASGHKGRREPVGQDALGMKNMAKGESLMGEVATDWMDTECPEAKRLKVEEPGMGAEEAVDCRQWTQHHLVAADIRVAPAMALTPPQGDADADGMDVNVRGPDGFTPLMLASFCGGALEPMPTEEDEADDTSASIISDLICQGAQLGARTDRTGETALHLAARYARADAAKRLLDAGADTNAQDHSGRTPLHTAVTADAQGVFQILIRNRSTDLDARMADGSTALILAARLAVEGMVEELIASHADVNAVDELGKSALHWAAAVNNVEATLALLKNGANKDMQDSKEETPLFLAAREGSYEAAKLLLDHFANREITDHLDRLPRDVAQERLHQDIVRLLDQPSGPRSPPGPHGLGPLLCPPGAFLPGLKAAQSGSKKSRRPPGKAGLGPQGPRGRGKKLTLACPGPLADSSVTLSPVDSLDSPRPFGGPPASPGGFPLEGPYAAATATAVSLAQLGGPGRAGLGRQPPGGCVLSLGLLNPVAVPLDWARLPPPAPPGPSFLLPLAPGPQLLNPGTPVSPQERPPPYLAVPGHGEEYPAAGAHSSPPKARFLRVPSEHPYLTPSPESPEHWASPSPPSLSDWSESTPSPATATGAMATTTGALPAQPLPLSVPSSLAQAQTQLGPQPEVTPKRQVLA
# [10] = small-molecule microarray binders of probe aEGFR, primary screen, biochemical, biotinylated probe, 635/667 nm fluorescence (AID 1097); settings: higher = more signal;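 further: probe is a biotinylated anti-EGFR antibody binding compounds printed on slides; score combines fluorescence near 667 nm and signal to noise of each spot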
# [11] = tested on: Plasmodium falciparum Sir2 (PF13_0152, Sir2A); experiment: pfSir2 binders on small-molecule microarrays, primary screen, biochemical, small-molecule microarray, 635 nm fluorescence (AID 1098); settings: small-molecule microarray binding, fluorescence 635 nm; higher = more signal;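 further: score merges spot fluorescence intensity with its signal-to-noise ratio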
# [12] = small-molecule microarray binders of probe aDKK1, primary screen, biochemical, biotinylated probe, 635/667 nm fluorescence (AID 1099); settings: higher = more signal;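 further: score merges 667nm spot fluorescence with signal to noise across triplicate slides; reference of the scale not given here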
# [13] = small-molecule microarray binders of probe aCHRDL2, primary screen, biochemical, biotinylated probe, 635/667 nm fluorescence (AID 1100); settings: higher = more signal
# [14] = splicing luciferase reporter signal modulators, primary screen, spliceosome inhibition project, cell-based, HEK293, splice +/- reporter (AID 1101); settings: luminescence, 24 h, higher = more signal, called active from +8 up or from −8 down;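 further: HEK293 cells carrying a splicing-competent luciferase reporter gene; test concentration not given here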
# [15] = target: Fibroblast growth factor 10 (Homo sapiens) (UniProt O15520); experiment: FGF10 binders on small-molecule microarrays, primary screen, biochemical, small-molecule microarray, 635 nm fluorescence (AID 1102); settings: FGF10 binding, fluorescence 635 nm, higher = more signal
# Sequence of Fibroblast growth factor 10 (Homo sapiens) (O15520 whole entry, looked up): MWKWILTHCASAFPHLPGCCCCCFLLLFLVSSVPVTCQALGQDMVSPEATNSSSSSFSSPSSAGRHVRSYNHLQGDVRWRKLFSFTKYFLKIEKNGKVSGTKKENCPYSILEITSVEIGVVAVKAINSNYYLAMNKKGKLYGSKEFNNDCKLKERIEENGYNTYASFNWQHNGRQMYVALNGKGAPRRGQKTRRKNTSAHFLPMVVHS
# [16] = tested on: glycogen synthase kinase-3 (GSK3A per assay name; protocol says GSK3B); experiment: GSK3 binders on small-molecule microarrays, primary screen, biochemical, small-molecule microarray, 635 nm fluorescence, GSK3A (AID 1103); settings: small-molecule microarray binding, fluorescence 635 nm; higher = more signal; further: the record names both GSK3A and GSK3B
# [17] = target: Epidermal growth factor receptor (Homo sapiens) (UniProt P00533); experiment: EGFR binders on small-molecule microarrays, primary screen, biochemical, small-molecule microarray, 635 nm fluorescence (AID 1104); settings: EGFR binding, higher = more signal;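 further: score merges 667 nm emission intensity with spot signal to noise over triplicate slides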
# Sequence of Epidermal growth factor receptor (Homo sapiens) (P00533 whole entry, looked up): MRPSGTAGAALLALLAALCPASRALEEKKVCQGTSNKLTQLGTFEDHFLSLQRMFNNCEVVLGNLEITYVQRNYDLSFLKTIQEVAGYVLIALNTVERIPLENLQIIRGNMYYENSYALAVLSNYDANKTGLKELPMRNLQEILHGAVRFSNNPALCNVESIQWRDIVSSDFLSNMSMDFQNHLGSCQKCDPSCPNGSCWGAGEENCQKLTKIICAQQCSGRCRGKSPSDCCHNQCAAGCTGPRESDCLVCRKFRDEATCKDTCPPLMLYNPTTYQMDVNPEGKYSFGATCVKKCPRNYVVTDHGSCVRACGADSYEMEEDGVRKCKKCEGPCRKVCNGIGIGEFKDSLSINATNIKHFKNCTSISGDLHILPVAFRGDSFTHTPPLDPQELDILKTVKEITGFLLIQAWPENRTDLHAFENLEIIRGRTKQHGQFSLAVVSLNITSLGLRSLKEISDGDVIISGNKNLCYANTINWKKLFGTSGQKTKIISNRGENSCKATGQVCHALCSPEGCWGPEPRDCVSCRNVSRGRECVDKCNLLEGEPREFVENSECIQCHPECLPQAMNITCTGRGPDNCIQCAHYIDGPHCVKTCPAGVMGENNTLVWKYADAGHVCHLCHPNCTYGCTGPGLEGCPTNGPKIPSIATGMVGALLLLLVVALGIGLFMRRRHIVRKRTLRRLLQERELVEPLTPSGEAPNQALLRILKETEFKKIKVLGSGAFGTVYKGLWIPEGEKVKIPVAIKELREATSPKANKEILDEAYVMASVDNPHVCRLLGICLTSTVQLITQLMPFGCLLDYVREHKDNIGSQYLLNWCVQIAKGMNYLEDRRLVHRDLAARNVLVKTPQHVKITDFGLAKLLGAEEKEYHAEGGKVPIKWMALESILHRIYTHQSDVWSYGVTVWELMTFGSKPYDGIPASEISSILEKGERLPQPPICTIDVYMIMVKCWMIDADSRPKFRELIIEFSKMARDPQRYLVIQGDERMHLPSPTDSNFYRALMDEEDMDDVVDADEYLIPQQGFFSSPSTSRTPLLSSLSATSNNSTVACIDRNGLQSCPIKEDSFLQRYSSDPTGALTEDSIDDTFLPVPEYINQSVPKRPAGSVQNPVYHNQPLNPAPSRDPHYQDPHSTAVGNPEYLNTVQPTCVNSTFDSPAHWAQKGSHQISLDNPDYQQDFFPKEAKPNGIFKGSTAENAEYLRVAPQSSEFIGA
# [18] = target: Follistatin-related protein 3 (Homo sapiens) (UniProt O95633); experiment: FSTL3 binders on small-molecule microarrays, primary screen, biochemical, small-molecule microarray, 635 nm fluorescence (AID 1105); settings: FSTL3 binding, higher = more signal;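 further: score merges emission near 667 nm and signal to noise per printed spot across three slides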
# Sequence of Follistatin-related protein 3 (Homo sapiens) (O95633 whole entry, looked up): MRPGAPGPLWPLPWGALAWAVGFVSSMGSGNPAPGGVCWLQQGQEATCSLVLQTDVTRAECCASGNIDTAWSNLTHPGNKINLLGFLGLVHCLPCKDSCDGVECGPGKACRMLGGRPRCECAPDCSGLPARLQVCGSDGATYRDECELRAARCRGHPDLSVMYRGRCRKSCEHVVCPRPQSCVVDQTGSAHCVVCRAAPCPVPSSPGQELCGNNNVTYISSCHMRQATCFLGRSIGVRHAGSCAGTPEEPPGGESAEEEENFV
# [19] = target: Dickkopf-related protein 1 (Homo sapiens) (UniProt O94907); experiment: DKK1 binders on small-molecule microarrays, primary screen, biochemical, small-molecule microarray, 635 nm fluorescence scan (AID 1106); settings: DKK1 binding, higher = more signal;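 further: score merges emission near 667 nm with signal to noise over three replicate slides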
# Sequence of Dickkopf-related protein 1 (Homo sapiens) (O94907 whole entry, looked up): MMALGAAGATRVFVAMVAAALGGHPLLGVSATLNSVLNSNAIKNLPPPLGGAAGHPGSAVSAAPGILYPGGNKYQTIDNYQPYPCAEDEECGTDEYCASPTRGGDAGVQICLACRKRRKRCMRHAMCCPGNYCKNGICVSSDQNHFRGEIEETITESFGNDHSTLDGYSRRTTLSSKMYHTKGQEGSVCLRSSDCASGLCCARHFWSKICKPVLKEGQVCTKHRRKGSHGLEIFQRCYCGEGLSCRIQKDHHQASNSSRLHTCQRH
# [20] = tested on: Inhibin beta A chain (activin A); experiment: INHBA (activin A) binders on microarrays, primary screen, biochemical, small-molecule microarray, 635 nm fluorescence scan (AID 1107); settings: small-molecule microarray binding, higher = more signal;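 further: mouse activin A protein probed at 4.33 µg/mL on printed slides; score merges bound-protein fluorescence near 667 nm with spot signal-to-noise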
SMILES,composite z-score [1],z-score [2],z-score [3],z-score [4],composite z-score [5],z-score [6],composite z-score [7],composite z-score [8],composite z-score [9],composite z-score [10],composite z-score [11],composite z-score [12],composite z-score [13],z-score [14],composite z-score [15],composite z-score [16],composite z-score [17],composite z-score [18],composite z-score [19],composite z-score [20]
CC(C)C(=C=CC[C@H](O)c1ccccc1OCCO)C[C@H](O)c1ccccn1,0.813,0.241 (inactive),-0.709 (inactive),-0.365 (inactive),2.27,0.662 (inactive),0.0374,0.247,0.719,0.151,1.62,0.0012,-0.203,-0.705 (inactive),0.764,0.559,-0.536,-0.0639,-0.0832,0.407
CN(C)CCCCCCNC(=O)[C@H]1C[C@H]2C(=O)N[C@@H](CCCCN)C(=O)N2[C@H]1c1ccc(O)cc1,1.54,-0.329 (inactive),-2.88 (inactive),-0.02 (inactive),4.58,-0.151 (inactive),1.76,2.02,1,1.15,2.14,2.83,1.71,0.509 (inactive),1.29,1.48,1.6,1.65,2.15,1.45
CCN(CC)c1ccc(N2CC=CC34O[C@@H]5C=CCCOC(=O)C5[C@H]3C(=O)N(CCCCCO)[C@@H]4C2=O)cc1 (stereo not given in full),-0.203,-0.847 (inactive),-1.3 (inactive),-0.818 (inactive),0.965,2.85 (inactive),-0.126,-0.514,-0.272,-0.168,-0.144,-0.0409,0.0109,-0.779 (inactive),-0.292,-0.139,-0.76,-0.339,-0.182,1.52
O=C1C[C@@](C(=O)NC2CC2)(c2ccc([N+](=O)[O-])cc2)[C@@H](c2ccc(CO)cc2)N1CC12CC3CC(CC(C3)C1)C2,1.27,-0.632 (inactive),-1.06 (inactive),0.122 (inactive),1.61,0.587 (inactive),0.0469,0.883,1.14,-0.0485,1.3,-0.0801,0.782,-1.42 (inactive),0.474,0.612,0.1,0.925,0.253,0.571
CCCCC=C[C@@H](NC(=O)c1ccco1)c1ccccc1,-0.568,0.529 (inactive),1 (inactive),1.92 (inactive),0.539,-0.675 (inactive),-0.0251,0.103,0.657,0.0836,0.276,0.373,0.557,0.808 (inactive),0.689,-0.877,0.12,0.296,0.0504,0.809
C=CCNC(=O)[C@@H]1[C@H]2C(=O)O[C@H](c3ccccc3)[C@H](c3ccccc3)N2[C@H](c2ccc(O)cc2)[C@@]12C(=O)N(C(=O)OCCOC)c1ccccc12,1.53,0.655 (inactive),0.625 (inactive),2.8 (inactive),3.25,1.11 (inactive),-0.0458,0.559,0.509,-0.14,1.03,-0.0262,0.421,-1 (inactive),0.796,1.02,-0.405,0.638,-0.232,-0.188
CC(C)C[C@@H]1NC(=O)[C@@H]2C[C@H](C(=O)NCCCCCC[N+](C)(C)C)[C@H](c3ccc(O)cc3)N2C1=O,1.56,0.633 (inactive),0.904 (inactive),0.445 (inactive),3.21,0.266 (inactive),-0.0437,0.857,0.873,-0.176,1.38,0.026,0.0989,0.00513 (inactive),0.623,1.21,0.29,0.706,0.977,0.987
C=C(COC)C(=O)CC[C@H](OC(C)=O)c1cccc(OCCO)c1,0.591,0.513 (inactive),-1.34 (inactive),-0.0523 (inactive),0.118,0.896 (inactive),-0.158,1.03,-0.902,-0.263,-0.443,-0.305,-0.0122,-0.637 (inactive),1.06,0.121,-0.92,-0.249,-0.118,0.35
COc1c(C)cc(-c2cc3c(c(-c4ccc(Oc5ccccc5)cc4)n2)[Si](C(C)C)(C(C)C)OC3)cc1C,-0.871,1.09 (inactive),0.818 (inactive),2.03 (inactive),0.0255,-1.38 (inactive),-0.0528,0.104,-0.386,-0.0947,-0.486,0.187,0.0857,0.391 (inactive),0.0668,-0.278,0.168,-0.069,0.0431,0.51
CCCCCN1CC=CC23O[C@@H]4/C=C\CCCOC(=O)C4[C@H]2C(=O)N(CCCCCCO)[C@@H]3C1=O (stereo not given in full),-0.0832,-3.85 (inactive),-2.83 (inactive),-2.64 (inactive),3.32,1.61 (inactive),-0.147,-0.471,-0.0559,0.0538,1.43,-0.231,0.139,-3.07 (inactive),-0.894,0.233,-0.0633,-0.0242,-1.22,1.26
